# Numbering of substitutions follows the chain as printed.
# What was measured:
# Experiment in all cases: yeast three-hybrid, YBZ-1, SC-Leu-His + 0.5 mM 3-AT, 4 days
# Settings in all cases: tags: N-Gal4 AD-HA kept; label: inside an RPR1-promoter hybrid RNA with tandem MS2 sites; ssRNA
# PUM1 PUF domain R5-TNG = PUM1 PUF domain R5-TNG (Homo sapiens, UniProt Q14671 828-1176, C1007T;R1008N;Q1011G)
# Outline: (§1)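 The interaction score is the log change in variant frequency from input to selection. Scores were computed in log2 with a pseudocount of 1 for absent variants, using Illumina sequencing of PCR-amplified repeat regions. The input came from four days on SC-Leu and the selection from four days on SC-Leu-His + 0.5 mM 3-AT. The cells were strain YBZ-1 (LexA–MS2 coat fusion, HIS3 reporter) co-expressing Pumilio-1 PUF domain libraries and matching RNA elements from a centromeric plasmid.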
# PUM1 PUF domain R6-CYQ = target: T1, PUM1 PUF domain R6-CYQ (Homo sapiens, UniProt Q14671 828-1176, N1043C)
# T1 sequence: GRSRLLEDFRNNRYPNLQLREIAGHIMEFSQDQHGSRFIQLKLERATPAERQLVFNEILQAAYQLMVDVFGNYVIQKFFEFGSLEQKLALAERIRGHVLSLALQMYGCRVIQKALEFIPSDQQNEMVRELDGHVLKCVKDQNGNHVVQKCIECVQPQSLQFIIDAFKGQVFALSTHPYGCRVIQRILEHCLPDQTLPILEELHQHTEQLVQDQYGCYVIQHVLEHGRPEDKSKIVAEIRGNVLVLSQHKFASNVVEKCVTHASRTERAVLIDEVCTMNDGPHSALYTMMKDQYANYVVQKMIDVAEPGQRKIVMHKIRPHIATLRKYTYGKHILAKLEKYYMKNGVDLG
# Outline: as §1
# PUM1 PUF domain R4-GPA = PUM1 PUF domain R4-GPA (Homo sapiens, UniProt Q14671 828-1176, N971G;H972P;Q975A)
# Outline: as §1
# PUM1 PUF domain R4-PYG = PUM1 PUF domain R4-PYG (Homo sapiens, UniProt Q14671 828-1176, N971P;H972Y;Q975G)
# Outline: as §1
# PUM1 PUF domain R6-GHR = target: T2, PUM1 PUF domain R6-GHR (Homo sapiens, UniProt Q14671 828-1176, N1043G;Y1044H;Q1047R)
# T2 sequence: T1 sequence with C216G, Y217H, Q220R
# Outline: as §1
# PUM1 PUF domain R8-RRK = PUM1 PUF domain R8-RRK (Homo sapiens, UniProt Q14671 828-1176, N1122R;Y1123R;Q1126K)
# Outline: as §1
# PUM1 PUF domain R3-TFP = PUM1 PUF domain R3-TFP (Homo sapiens, UniProt Q14671 828-1176, C935T;R936F;Q939P)
# Outline: as §1
# PUM1 PUF domain R4-CMG = PUM1 PUF domain R4-CMG (Homo sapiens, UniProt Q14671 828-1176, N971C;H972M;Q975G)
# Outline: as §1
# PUM1 PUF domain R5-RKN = PUM1 PUF domain R5-RKN (Homo sapiens, UniProt Q14671 828-1176, C1007R;R1008K;Q1011N)
# Outline: as §1
# PUM1 PUF domain R3-RQV = PUM1 PUF domain R3-RQV (Homo sapiens, UniProt Q14671 828-1176, C935R;R936Q;Q939V)
# Outline: as §1
sequence,measurement,setting,value
GGCUAGAACUAGUGGAUCCCCCGGCGCCCGGCGGCUCGAGCCCGGGUAAGUGUUAAUAGUCUGCAUGCCGCCGGGCGCCAUGCCUGCAGGUCGACUCUAGAAAACAUG,binding signal,PUM1 PUF domain R5-TNG,3.75 log2 enrichment (interaction score)
GGCUAGAACUAGUGGAUCCCCCGGCGCCCGGCGGCUCGAGCCCGGGUAAGUGAAAAUAGUCUGCAUGCCGCCGGGCGCCAUGCCUGCAGGUCGACUCUAGAAAACAUG,binding signal,PUM1 PUF domain R6-CYQ,6 log2 enrichment (interaction score)
GGCUAGAACUAGUGGAUCCCCCGGCGCCCGGCGGCUCGAGCCCGGGUAAGUGUAUAUAGUCUGCAUGCCGCCGGGCGCCAUGCCUGCAGGUCGACUCUAGAAAACAUG,binding signal,PUM1 PUF domain R4-GPA,1.91 log2 enrichment (interaction score)
same,binding signal,PUM1 PUF domain R4-PYG,7.83 log2 enrichment (interaction score)
GGCUAGAACUAGUGGAUCCCCCGGCGCCCGGCGGCUCGAGCCCGGGUAAGUGCAAAUAGUCUGCAUGCCGCCGGGCGCCAUGCCUGCAGGUCGACUCUAGAAAACAUG,binding signal,PUM1 PUF domain R6-GHR,2.2 log2 enrichment (interaction score)
GGCUAGAACUAGUGGAUCCCCCGGCGCCCGGCGGCUCGAGCCCGGGUAAGCGUAAAUAGUCUGCAUGCCGCCGGGCGCCAUGCCUGCAGGUCGACUCUAGAAAACAUG,binding signal,PUM1 PUF domain R8-RRK,5.29 log2 enrichment (interaction score)
GGCUAGAACUAGUGGAUCCCCCGGCGCCCGGCGGCUCGAGCCCGGGUAAGUGUAAAUAGUCUGCAUGCCGCCGGGCGCCAUGCCUGCAGGUCGACUCUAGAAAACAUG,binding signal,PUM1 PUF domain R3-TFP,4.82 log2 enrichment (interaction score)
same,binding signal,PUM1 PUF domain R6-GHR,3.81 log2 enrichment (interaction score)
same,binding signal,PUM1 PUF domain R8-RRK,4.75 log2 enrichment (interaction score)
same,binding signal,PUM1 PUF domain R4-GPA,3.16 log2 enrichment (interaction score)
same,binding signal,PUM1 PUF domain R4-PYG,5.58 log2 enrichment (interaction score)
same,binding signal,PUM1 PUF domain R4-CMG,3.4 log2 enrichment (interaction score)
GGCUAGAACUAGUGGAUCCCCCGGCGCCCGGCGGCUCGAGCCCGGGUAAGUGUCAAUAGUCUGCAUGCCGCCGGGCGCCAUGCCUGCAGGUCGACUCUAGAAAACAUG,binding signal,PUM1 PUF domain R5-RKN,2.84 log2 enrichment (interaction score)
GGCUAGAACUAGUGGAUCCCCCGGCGCCCGGCGGCUCGAGCCCGGGUAAGUGUAAUUAGUCUGCAUGCCGCCGGGCGCCAUGCCUGCAGGUCGACUCUAGAAAACAUG,binding signal,PUM1 PUF domain R3-TFP,3.79 log2 enrichment (interaction score)
same,binding signal,PUM1 PUF domain R3-RQV,4.16 log2 enrichment (interaction score)
GGCUAGAACUAGUGGAUCCCCCGGCGCCCGGCGGCUCGAGCCCGGGUAAGUGUACAUAGUCUGCAUGCCGCCGGGCGCCAUGCCUGCAGGUCGACUCUAGAAAACAUG,binding signal,PUM1 PUF domain R4-GPA,2.05 log2 enrichment (interaction score)
same,binding signal,PUM1 PUF domain R4-PYG,6.89 log2 enrichment (interaction score)
same,binding signal,PUM1 PUF domain R4-CMG,2.47 log2 enrichment (interaction score)
